Test results from PubChem BioAssay (Tox21).
“And” between values parts separate entries of the source, which are not always exact repeats. Identical values can stand only once. Records with an inconclusive call do not appear. Entries that show only a call come without a potency. The source holds several records for some structures; these can differ, active in one and inactive in another. The source made the active and inactive calls. Unless noted, the call rests on the fitted dose curve.

How the values were obtained:
[1] = qHTS assay to identify small molecule antagonists of the sonic hedgehog signaling (Shh) pathway (AID 1259369); further: nearly all actives have a fitted effect of over 45% in size; further: potency means the concentration at half of the fitted maximal effect
In short: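 NIH/3T3 stable Gli1-Luc clone, 2,000 cells/well, 4hr settle; cpd + conditioned medium 24hr; Luc reagent 30min RT; luminescence.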

[2] = target: Estrogen receptor beta (Homo sapiens) (UniProt Q92731); experiment: qHTS assay to identify small molecule agonists of the estrogen receptor beta (ER-beta) signaling pathway (AID 1259377; active means well fitted activation curve with a large enough effect in the signal ratio in the repeat runs, not every such curve was filed as active; the % refers to the signal ratio)
Estrogen receptor beta (Homo sapiens), sequence (Q92731 whole entry, looked up, the tested form may be a part): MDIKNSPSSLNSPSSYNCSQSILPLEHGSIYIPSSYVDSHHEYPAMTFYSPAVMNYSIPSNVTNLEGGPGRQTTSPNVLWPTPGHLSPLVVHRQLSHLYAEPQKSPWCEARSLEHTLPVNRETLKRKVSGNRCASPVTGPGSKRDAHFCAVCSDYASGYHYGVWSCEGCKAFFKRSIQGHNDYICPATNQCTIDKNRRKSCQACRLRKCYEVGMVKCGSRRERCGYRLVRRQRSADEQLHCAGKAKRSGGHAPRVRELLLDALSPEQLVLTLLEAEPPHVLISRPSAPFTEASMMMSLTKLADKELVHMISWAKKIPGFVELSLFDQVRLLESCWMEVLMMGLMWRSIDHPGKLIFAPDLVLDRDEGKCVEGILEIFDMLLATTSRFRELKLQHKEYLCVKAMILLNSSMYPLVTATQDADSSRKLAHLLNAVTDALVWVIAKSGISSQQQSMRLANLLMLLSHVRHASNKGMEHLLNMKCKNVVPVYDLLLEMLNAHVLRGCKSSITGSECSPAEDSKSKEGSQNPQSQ
In short: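 Agonist mode cell assay in GripTite HEK293T cells expressing an ER-beta fusion that drives beta-lactamase from an Upstream Activator Sequence; 16 hr compound exposure at 37C, then 2 h LiveBLAzer B/G FRET substrate at room temperature, fluorescence read-out.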

[3] = target: Estrogen receptor beta (Homo sapiens) (UniProt Q92731); experiment: qHTS assay to identify small molecule antagonists of the estrogen receptor beta (ER-beta) signaling pathway (AID 1259378; active means well fitted inhibition curve with a large enough effect in the signal ratio in the repeat runs, not every such curve was filed as active; the % refers to the signal ratio; further: potency means the concentration at half of the fitted maximal effect)
In short: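 ER-beta-UAS-bla HEK293T cells in 2% charcoal-stripped FBS medium treated with compound plus 1nM final 17-beta-estradiol for 16 hr at 37C. Beta-lactamase reporter read by FRET substrate fluorescence after 2 hours at room temperature.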

[4] = qHTS assay to identify small molecule agonists of the androgen receptor (AR) signaling pathway in the presence of an antagonist - cell viability counter screen (AID 1259379; active means well fitted curve in the direction sought with a large enough effect in the repeat runs; an effect the other way counts as inactive or inconclusive;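 further: MDA-kb2 human breast cancer cells carrying an MMTV luciferase reporter; series mostly up to about 92 µM; nearly all actives have a fitted effect of over 25% in size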)
In short: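 MDA-kb2 viability measured by CellTiter-Fluor fluorescence in the same wells as the luciferase signal; nilutamide 3.0uM final; 15-point compound titration; 16 hr at 37C.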

[5] = qHTS assay to identify small molecule agonists of the estrogen receptor beta (ER-beta) signaling pathway - cell viability counter screen (AID 1259380; active means well fitted curve in the direction sought with a large enough effect in the repeat runs; an effect the other way counts as inactive or inconclusive; further: nearly all actives have a fitted effect of over 30% in size; further: potency means the concentration at half of the fitted maximal effect)
In short: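 Measured: luminescence from CellTiter-Glo after 30 min at room temperature, added to wells already read for the LiveBLAzer FRET reporter (2 hr substrate); ER-beta-UAS-bla HEK293T cells had 16 hr compound treatment at 37C, 5% CO2.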

[6] = qHTS assay to identify small molecule antagonists of the estrogen receptor beta (ER-beta) signaling pathway - cell viability counter screen (AID 1259382; active means well fitted curve in the direction sought with a large enough effect in the repeat runs; an effect the other way counts as inactive or inconclusive; further: nearly all actives have a fitted effect of over 55% in size; further: potency means the concentration at half of the fitted maximal effect)
In short: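 Readout: luminescence, CellTiter-Glo, same wells as bla assay. System: ER-beta-UAS-bla GripTite HEK293T, 2% charcoal-stripped FBS. Exposure: compounds plus 1nM 17-beta-estradiol, 16 hr, 37C.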

[7] = qHTS assay to identify small molecule agonists or antagonists of the thyroid stimulating hormone receptor (TSHR) signaling pathway - wild type cell line counter screen (AID 1259384)
In short: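 Wild-type Hek293 cells, 800/well, 18 h at 37C, then compound with Ro20-1724 for 30 min RT. cAMP by HTRF (cAMP-d2/anti-cAMP cryptate), 1 h RT, fluorescence read. 15 concentrations, triplicates.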

[8] = target: Thyrotropin receptor (Homo sapiens) (UniProt P16473); experiment: qHTS assay to identify small molecule antagonists of the thyroid stimulating hormone receptor (TSHR) signaling pathway (AID 1259385); further: nearly all actives have a fitted effect of over 20% in size
Thyrotropin receptor (Homo sapiens), sequence (P16473 whole entry, looked up): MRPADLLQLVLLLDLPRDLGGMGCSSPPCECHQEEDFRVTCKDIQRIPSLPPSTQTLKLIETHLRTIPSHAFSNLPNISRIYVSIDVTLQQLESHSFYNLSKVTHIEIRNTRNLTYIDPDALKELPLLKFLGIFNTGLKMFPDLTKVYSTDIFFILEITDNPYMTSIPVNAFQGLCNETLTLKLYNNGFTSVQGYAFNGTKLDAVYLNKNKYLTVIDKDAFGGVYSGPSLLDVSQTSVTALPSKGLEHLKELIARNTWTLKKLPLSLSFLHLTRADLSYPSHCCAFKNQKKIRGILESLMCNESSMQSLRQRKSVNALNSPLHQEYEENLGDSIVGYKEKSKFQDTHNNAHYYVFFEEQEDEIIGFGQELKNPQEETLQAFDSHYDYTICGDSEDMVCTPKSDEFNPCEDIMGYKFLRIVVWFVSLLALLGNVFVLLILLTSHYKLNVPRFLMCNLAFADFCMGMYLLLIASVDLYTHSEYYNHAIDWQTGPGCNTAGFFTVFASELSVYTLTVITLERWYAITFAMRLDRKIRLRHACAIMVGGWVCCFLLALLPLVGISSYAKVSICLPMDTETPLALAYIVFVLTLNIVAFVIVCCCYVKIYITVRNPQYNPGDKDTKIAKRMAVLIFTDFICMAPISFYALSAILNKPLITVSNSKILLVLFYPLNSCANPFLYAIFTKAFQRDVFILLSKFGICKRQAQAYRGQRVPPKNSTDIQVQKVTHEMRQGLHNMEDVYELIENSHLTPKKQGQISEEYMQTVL
In short: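 TSHR-HEK293 cells (800/well) plated 18 h, then compounds with Ro20-1724 and TSH at 1.5 ng/mL final, 30 min at room temperature. cAMP quantified by HTRF (cAMP-d2/anti-cAMP-cryptate, 1 h); 15 concentrations in triplicate.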

[9] = qHTS assay to identify small molecule agonists of the estrogen receptor alpha (ER-alpha) signaling pathway in the presence of an antagonist - cell viability counter screen (AID 1259386; active means well fitted curve in the direction sought with a large enough effect in the repeat runs; an effect the other way counts as inactive or inconclusive;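 further: series mostly up to about 92 µM; cells exposed to compounds for 22 h at 37 °C before the viability read; nearly all actives have a fitted effect of over 30% in size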)
In short: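 The test measures whether compounds kill ER-alpha reporter cells (VM7Luc4E2) under antagonist co-treatment (ICI-182,780, 10.0nM). Fluorescence from CellTiter-Fluor is read after a 22hr exposure.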

[10] = target: Progesterone receptor (Homo sapiens) (UniProt P06401); experiment: qHTS assay to identify small molecule agonists of the progesterone receptor (PR) signaling pathway (AID 1346784); further: nearly all actives have a fitted effect of over 30% in size
Progesterone receptor (Homo sapiens), sequence (P06401 whole entry, looked up): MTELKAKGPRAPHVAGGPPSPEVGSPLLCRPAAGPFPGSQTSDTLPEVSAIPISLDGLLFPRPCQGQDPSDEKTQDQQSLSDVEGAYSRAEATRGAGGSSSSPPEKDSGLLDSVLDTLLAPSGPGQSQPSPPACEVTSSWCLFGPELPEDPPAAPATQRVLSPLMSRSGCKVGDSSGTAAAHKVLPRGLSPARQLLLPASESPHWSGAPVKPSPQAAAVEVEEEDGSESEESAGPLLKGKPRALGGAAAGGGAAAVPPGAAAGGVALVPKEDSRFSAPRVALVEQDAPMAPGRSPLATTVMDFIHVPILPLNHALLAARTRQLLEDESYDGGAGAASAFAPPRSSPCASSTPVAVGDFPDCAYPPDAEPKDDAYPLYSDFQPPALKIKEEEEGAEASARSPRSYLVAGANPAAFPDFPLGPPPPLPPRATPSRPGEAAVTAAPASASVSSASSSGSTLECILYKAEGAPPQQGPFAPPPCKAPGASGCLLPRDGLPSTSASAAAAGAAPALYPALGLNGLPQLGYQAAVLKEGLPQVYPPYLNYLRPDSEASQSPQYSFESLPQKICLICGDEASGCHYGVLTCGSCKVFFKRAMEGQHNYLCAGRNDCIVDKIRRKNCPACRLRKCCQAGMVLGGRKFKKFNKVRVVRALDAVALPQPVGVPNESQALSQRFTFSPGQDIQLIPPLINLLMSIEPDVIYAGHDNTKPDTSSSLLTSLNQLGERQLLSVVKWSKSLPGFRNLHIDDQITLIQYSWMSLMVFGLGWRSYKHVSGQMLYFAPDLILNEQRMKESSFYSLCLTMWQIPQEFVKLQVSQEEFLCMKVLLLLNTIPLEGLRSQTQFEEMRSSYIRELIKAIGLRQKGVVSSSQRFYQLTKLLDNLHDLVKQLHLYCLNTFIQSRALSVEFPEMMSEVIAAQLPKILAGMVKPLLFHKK
In short: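 Cells (PR-UAS-bla HEK 293T, GripTite) were plated in assay medium containing 2% charcoal-stripped FBS and incubated 6 hr. Test compounds in DMSO were added for 16 hr at 37C. FRET substrate was then loaded for 2 hr at room temperature before fluorescence reading.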

[11] = qHTS assay to identify small molecule antagonists of the progesterone receptor (PR) signaling pathway - cell viability counter screen (AID 1346798; active means well fitted curve in the direction sought with a large enough effect in the repeat runs; an effect the other way counts as inactive or inconclusive; further: series mostly up to about 92 µM; nearly all actives have a fitted effect of over 50% in size)
In short: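 Counter screen for cytotoxicity: viability of PR-UAS-bla HEK293T cells was measured with CellTiter-Glo luminescence following 16 hr compound exposure in the presence of R5020.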

[12] = qHTS assay to identify small molecule agonists of the progesterone receptor (PR) signaling pathway - cell viability counter screen (AID 1346799); further: nearly all actives have a fitted effect of over 45% in size; further: potency means the concentration at half of the fitted maximal effect
In short: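 Cells (PR-UAS-bla HEK293T) are plated at 3,000/well in 2% charcoal-stripped FBS medium, rested 6 hr, dosed and incubated 16 hr at 37C. CellTiter-Glo is then added and luminescence measured after 30 min at room temperature.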

[13] = qHTS assay to identify small molecule antagonists of the TGF-beta/Smad signaling pathway - cell viability counter screen (AID 1346824; active means well fitted curve in the direction sought with a large enough effect in the repeat runs; an effect the other way counts as inactive or inconclusive; further: nearly all actives have a fitted effect of over 50% in size)
In short: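 SBE-bla HEK 293T cells, incubated overnight, then compound plus 0.25 ng/mL TGF-beta1 (stock added) for 5 hr at 37 C. Viability was read in the same wells by CellTiter-Glo luminescence after 30 min at room temperature.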

[14] = qHTS assay to identify small molecule agonists of the TGF-beta/Smad signaling pathway - cell viability counter screen (AID 1346829; active means well fitted curve in the direction sought with a large enough effect in the repeat runs; an effect the other way counts as inactive or inconclusive; further: top concentration of the series differs between compounds; nearly all actives have a fitted effect of over 45% in size)
In short: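 Here the cytotoxicity of library compounds is measured in SBE-bla HEK 293T cells treated for 5 hr, using CellTiter-Glo added to wells already read for the beta-lactamase reporter.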

[15] = qHTS assay to identify small molecule agonists of the TGF-beta/Smad signaling pathway (AID 1346859; active means well fitted activation curve with a large enough effect in the signal ratio in the repeat runs, not every such curve was filed as active; the % refers to the signal ratio; further: potency means the concentration at half of the fitted maximal effect; on activation: series mostly up to about 77 µM)
In short: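 Reporter line: HEK 293T with stably integrated SBE-controlled beta-lactamase. Compound exposure lasts 5 hr at 37 C and 5% CO2; substrate loading follows for 2 hr at room temperature, with emission read at 460 and 530 nm.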

[16] = target: Thyrotropin-releasing hormone receptor (Homo sapiens) (UniProt P34981); experiment: qHTS assay to identify small molecule antagonists of the thyrotropin-releasing hormone receptor (TRHR) signaling pathway (AID 1346877; active means well fitted inhibition curve with a large enough effect in the repeat runs, not every such curve was filed as active; further: series mostly up to about 51 µM)
Thyrotropin-releasing hormone receptor (Homo sapiens), sequence (P34981 whole entry, looked up): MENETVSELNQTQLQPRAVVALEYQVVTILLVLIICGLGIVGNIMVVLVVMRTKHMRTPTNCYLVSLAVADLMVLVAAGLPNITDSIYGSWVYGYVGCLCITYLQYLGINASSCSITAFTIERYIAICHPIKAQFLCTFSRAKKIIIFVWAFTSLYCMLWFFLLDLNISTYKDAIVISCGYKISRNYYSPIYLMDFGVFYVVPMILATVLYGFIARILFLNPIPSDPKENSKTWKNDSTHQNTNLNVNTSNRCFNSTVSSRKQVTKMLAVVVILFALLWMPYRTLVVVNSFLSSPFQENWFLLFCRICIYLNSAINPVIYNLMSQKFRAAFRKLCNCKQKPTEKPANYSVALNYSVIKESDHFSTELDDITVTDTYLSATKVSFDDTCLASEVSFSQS
In short: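 Overnight-plated (18 h, 37 °C) HEK293 cells expressing TRHR were dye-loaded 2 h, treated with compound, then stimulated with TRH at 1 nM final. Fluorescence intensity was captured every second for 3 min.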

[17] = target: Thyrotropin-releasing hormone receptor (Homo sapiens) (UniProt P34981); experiment: qHTS assay to identify small molecule agonists of the thyrotropin-releasing hormone receptor (TRHR) signaling pathway (AID 1346891);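 further: HEK293 cells expressing TRHR with calcium dye readout; series mostly up to about 58 µM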
In short: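 Cells: TRHR-Hek293, seeded and incubated 18 h. Dye loading: 2 h at 37 °C. Compound added from DMSO stock by pin tool. Read-out: kinetic calcium fluorescence over 3 min.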

[18] = target: Estrogen receptor (Homo sapiens) (UniProt P03372); experiment: qHTS assay to identify small molecule agonists of the estrogen receptor alpha (ER-alpha) signaling pathway in the presence of an antagonist (AID 1259383); further: top concentration of the series differs between compounds; nearly all actives have a fitted effect of over 15% in size
Estrogen receptor (Homo sapiens), sequence (P03372 whole entry, looked up): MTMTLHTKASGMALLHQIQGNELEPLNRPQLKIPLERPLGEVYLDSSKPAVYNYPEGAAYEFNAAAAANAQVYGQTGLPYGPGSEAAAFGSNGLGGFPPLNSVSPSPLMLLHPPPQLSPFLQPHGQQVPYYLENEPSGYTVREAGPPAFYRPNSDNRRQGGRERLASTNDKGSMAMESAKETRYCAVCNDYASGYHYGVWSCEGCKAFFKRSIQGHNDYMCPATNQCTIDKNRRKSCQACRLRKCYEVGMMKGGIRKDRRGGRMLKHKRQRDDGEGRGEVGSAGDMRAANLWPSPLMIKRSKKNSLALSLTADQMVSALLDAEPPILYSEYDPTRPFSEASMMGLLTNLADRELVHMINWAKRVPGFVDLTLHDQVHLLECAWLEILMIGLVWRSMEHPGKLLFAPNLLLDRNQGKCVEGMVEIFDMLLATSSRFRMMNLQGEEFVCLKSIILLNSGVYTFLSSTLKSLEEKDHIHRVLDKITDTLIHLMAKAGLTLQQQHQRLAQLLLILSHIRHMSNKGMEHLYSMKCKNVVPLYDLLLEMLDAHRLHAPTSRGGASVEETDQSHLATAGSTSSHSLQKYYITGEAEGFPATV
In short: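 Quantitative HTS confirmation: compounds titrated at 15 concentrations onto estrogen-deprived VM7Luc4E2 cells carrying a four-ERE luciferase construct, with ICI-182,780 present at 10.0nM final. Signal is luminescence after 22hr exposure.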

[19] = target: Progesterone receptor (Homo sapiens) (UniProt P06401); experiment: qHTS assay to identify small molecule antagonists of the progesterone receptor (PR) signaling pathway (AID 1346795; active means well fitted inhibition curve with a large enough effect in the signal ratio in the repeat runs, not every such curve was filed as active; the % refers to the signal ratio)
In short: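 Antagonist mode: compounds tested against 1 nM (final) promegestone stimulation in HEK293T cells expressing PR-UAS-bla reporter, 16 hr at 37C, 5% CO2; beta-lactamase activity detected via B/G FRET substrate after 2 hr at room temperature.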

[20] = target: Androgen receptor (Homo sapiens) (UniProt P10275); experiment: qHTS assay to identify small molecule agonists of the androgen receptor (AR) signaling pathway in the presence of an antagonist (AID 1259381); further: nearly all actives have a fitted effect of over 15% in size
Androgen receptor (Homo sapiens), sequence (P10275 whole entry, looked up): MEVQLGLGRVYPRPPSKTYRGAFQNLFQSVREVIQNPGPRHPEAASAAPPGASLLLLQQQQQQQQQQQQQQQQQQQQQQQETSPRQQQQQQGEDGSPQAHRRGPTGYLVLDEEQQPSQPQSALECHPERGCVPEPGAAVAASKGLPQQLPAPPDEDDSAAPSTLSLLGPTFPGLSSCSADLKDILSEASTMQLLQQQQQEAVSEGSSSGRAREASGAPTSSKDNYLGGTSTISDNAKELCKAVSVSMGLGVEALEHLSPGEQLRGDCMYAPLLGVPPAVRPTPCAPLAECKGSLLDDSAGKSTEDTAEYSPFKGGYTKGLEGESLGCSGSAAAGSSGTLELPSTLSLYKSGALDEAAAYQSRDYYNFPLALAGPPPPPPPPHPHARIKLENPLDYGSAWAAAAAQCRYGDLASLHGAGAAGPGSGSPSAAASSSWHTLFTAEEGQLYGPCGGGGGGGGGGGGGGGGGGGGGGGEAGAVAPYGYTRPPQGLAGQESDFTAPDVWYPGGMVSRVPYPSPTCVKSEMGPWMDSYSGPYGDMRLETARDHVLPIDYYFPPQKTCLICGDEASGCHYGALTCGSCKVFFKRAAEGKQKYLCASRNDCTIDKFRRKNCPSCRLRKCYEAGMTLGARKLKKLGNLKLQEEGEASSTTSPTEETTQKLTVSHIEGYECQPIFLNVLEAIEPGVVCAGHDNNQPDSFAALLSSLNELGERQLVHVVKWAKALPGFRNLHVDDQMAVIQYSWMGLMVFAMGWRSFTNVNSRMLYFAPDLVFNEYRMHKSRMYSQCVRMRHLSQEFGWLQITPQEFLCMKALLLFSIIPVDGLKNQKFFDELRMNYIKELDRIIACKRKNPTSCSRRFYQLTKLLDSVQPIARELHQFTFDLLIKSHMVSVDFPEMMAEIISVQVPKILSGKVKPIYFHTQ
In short: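 Luminescent ONE-Glo read, 30min at room temperature, follows 16hr compound exposure (15 concentrations) of MDA-kb2 cells at 37C, 0% CO2, with nilutamide added at 3.0uM final.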

SMILES | Potency [1] | Potency [2] | Potency [3] | Potency [4] | Potency [5] | Potency [6] | Potency [7] | Potency [8] | Potency [9] | Potency [10] | Potency [11] | Potency [12] | Potency [13] | Potency [14] | Potency [15] | Potency [16] | outcome [17] | Potency [18] | Potency [19] | outcome [20]
CC(COCC(C)OC(=O)c1ccccc1)OC(=O)c1ccccc1 (configuration not stated) | inactive | inactive | inactive | inactive | inactive | inactive | inactive | inactive | inactive | inactive | inactive | inactive | inactive | inactive | inactive | inactive | inactive | – | – | –
O=C1CCCCCCCCCCC1 | inactive | inactive | inactive | inactive | inactive | inactive | inactive | inactive | inactive | inactive | inactive | inactive | inactive | inactive | inactive | – | – | inactive | – | –
CC(C)=CCC/C(C)=C/C=O | inactive | inactive | inactive | inactive | inactive | inactive | inactive | inactive | inactive | inactive | inactive | inactive | inactive | inactive | inactive | – | – | inactive | inactive | –
CCCCCCCCCCCCCC(=O)O | inactive | inactive | inactive | inactive | 43.1 µM (active) and 61.1 µM (active) | inactive | inactive | inactive | inactive | inactive | inactive | inactive | inactive | inactive | inactive | inactive | inactive | inactive | inactive | –
CC/C=C(\C(=O)N[C@@H]1C(=O)N2C(C(=O)OCOC(=O)C(C)(C)C)=C(COC(N)=O)CS[C@H]12)c1csc(N)n1 | inactive | inactive | inactive | inactive | inactive | – | inactive | inactive | inactive | inactive | inactive | inactive | inactive | inactive | inactive | inactive | inactive | inactive | – | –
C=C(CC(=O)O)C(=O)O | inactive | inactive | inactive | – | inactive | – | inactive | inactive | inactive | inactive | inactive | inactive | inactive | inactive | inactive | inactive | inactive | – | inactive | –
C=CC(=O)NCOCCCC | inactive | inactive | inactive | – | inactive | inactive | – | – | inactive | inactive | inactive | inactive | inactive | inactive | inactive | inactive | inactive | inactive | inactive | –
Nc1nc(N)c2nc(-c3ccccc3)c(N)nc2n1 | 24.6 µM (active) and 30.6 µM (active) | – | – | inactive | 69.4 µM (active) and inactive | – | inactive | inactive | inactive | – | inactive | inactive | inactive | inactive | 22.1 µM (active) and 19 µM (active) | inactive | inactive | inactive | – | inactive
COC(=O)OC | inactive | inactive | inactive | – | inactive | – | inactive | inactive | inactive | inactive | inactive | inactive | inactive | inactive | inactive | inactive | inactive | – | inactive | –
COC(=O)/C=C\C(=O)OC | inactive | inactive | inactive | – | inactive | inactive | inactive | inactive | inactive | inactive | inactive | inactive | inactive | inactive | inactive | inactive | inactive | – | – | –
NCCNCCNCCN | inactive | – | inactive | inactive | inactive | inactive | inactive | inactive | inactive | inactive | inactive | inactive | inactive | inactive | inactive | inactive | inactive | – | inactive | –
NC(N)=S | inactive | – | – | inactive | inactive | inactive | inactive | inactive | inactive | inactive | inactive | inactive | inactive | inactive | inactive | inactive | inactive | inactive | inactive | –
CCCCC(CC)COC(=O)c1ccc(C(=O)OCC(CC)CCCC)cc1 (configuration not stated) | inactive | – | – | inactive | inactive | – | – | – | inactive | inactive | inactive | inactive | inactive | inactive | inactive | inactive | inactive | – | inactive | inactive
Cc1ccc(C(C)C)cc1 | inactive | – | – | inactive | inactive | inactive | inactive | inactive | inactive | inactive | inactive | inactive | inactive | inactive | inactive | inactive | inactive | inactive | inactive | inactive
NC1CCCCC1N (configuration not stated) | inactive | inactive | inactive | – | inactive | – | inactive | inactive | inactive | inactive | inactive | inactive | inactive | inactive | inactive | – | – | – | inactive | –
CCCOCC(C)O (configuration not stated) | inactive | – | – | inactive | inactive | – | inactive | inactive | inactive | inactive | inactive | inactive | inactive | inactive | inactive | inactive | inactive | – | – | inactive
CC(CN1c2ccccc2Sc2ccccc21)N(C)C (configuration not stated) | 12.3 µM (active) and 27.3 µM (active) and 13.3 µM (active) | inactive | 43.3 µM (active) and 29.8 µM (active) | – | 49.1 µM (active) and 24.3 µM (active) and 23.7 µM (active) | 24.6 µM (active) and 21.7 µM (active) and 16.8 µM (active) | inactive | inactive | inactive | inactive | – | 69.3 µM (active) and 30.6 µM (active) and inactive | inactive | inactive | inactive | inactive | inactive | – | – | –
CC(=O)OCc1ccc2c(c1)OCO2 | inactive | inactive | inactive | – | inactive | inactive | inactive | inactive | inactive | inactive | inactive | inactive | inactive | inactive | inactive | inactive | inactive | – | inactive | –
